Reference: the supplement of paper PMC10849652
About 8,800 targets were measured; listed, in parts, are those with a hit and a random draw of the rest. About 0.5% of all pairs of compound and target were hits. Values without a mark were called inactive.

How the values were obtained:
Assay in all cases: log2 fold change, soluble protein after heating vs DMSO (PISA); higher = thermal stabilisation; K562 lysate, 10 uM; active = over 0.2 and 3.5 SD of the protein, either way, in both replicates (recomputed)
[1] = compound: C1=CC=C(C=C1)[C@H](COC2=CC3=C(C=C2)NC(=O)N3)NC(=O)C4=CC=CN(C4=O)CC5=CC(=C(C=C5)F)F
Procedure, shortened: (§1)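 Soluble protein was defined as the supernatant remaining after 21,000xg for 90 min, following pooling of heated aliquots and adjustment to 0.5% NP-40 at 4°C. Before that, crude K562 extract at 1 mg/mL protein in PBS pH 7.4 with 1 mM MgCl2 was treated with 10 μM compound for 30 min and heated for 3 min across 48°C-58°C. Quantification used TMTpro 16plex LC-MS/MS with channel sums equalised, and values are log-two fold changes in thermal stability relative to solvent controls from duplicates.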

[2] = compound: CC1=C(SC2=C1C(=N[C@H](C3=NN=C(N32)C)CC(=O)N)C4=CC=C(C=C4)Cl)C
Procedure, shortened: as §1

[3] = compound: CC1=C2C(=CC=C1)N=C(N(C2=O)C3=CC=CC=C3C)CN4C=NC5=C(N=CN=C54)N
Procedure, shortened: as §1

[4] = compound: Cc1sc2c(c1C)C(c1ccc(Cl)cc1)=N[C@@H](CC(=O)OC(C)(C)C)c1nnc(C)n1-2
Procedure, shortened: as §1

[5] = compound: c1ccc([C@@H]2C[C@H]2NC2CCNCC2)cc1
Procedure, shortened: as §1

Sequence of UniProt P46734 (P46734 whole entry, looked up): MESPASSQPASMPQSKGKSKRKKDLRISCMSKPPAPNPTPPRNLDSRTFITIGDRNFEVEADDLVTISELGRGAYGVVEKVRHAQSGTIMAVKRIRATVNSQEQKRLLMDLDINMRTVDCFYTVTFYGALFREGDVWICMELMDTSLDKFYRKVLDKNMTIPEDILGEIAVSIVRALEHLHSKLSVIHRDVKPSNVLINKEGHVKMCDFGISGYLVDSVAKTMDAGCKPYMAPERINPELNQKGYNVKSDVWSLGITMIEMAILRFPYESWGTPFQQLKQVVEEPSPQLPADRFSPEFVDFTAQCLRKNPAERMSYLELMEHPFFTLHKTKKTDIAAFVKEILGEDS
Sequence of UniProt Q9BTT4 (Q9BTT4 whole entry, looked up): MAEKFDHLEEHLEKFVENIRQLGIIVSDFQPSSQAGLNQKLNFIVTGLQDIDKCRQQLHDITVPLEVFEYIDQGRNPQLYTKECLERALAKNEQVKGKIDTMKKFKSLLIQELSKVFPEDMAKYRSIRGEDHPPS
Sequence of UniProt Q14703 (Q14703 whole entry, looked up): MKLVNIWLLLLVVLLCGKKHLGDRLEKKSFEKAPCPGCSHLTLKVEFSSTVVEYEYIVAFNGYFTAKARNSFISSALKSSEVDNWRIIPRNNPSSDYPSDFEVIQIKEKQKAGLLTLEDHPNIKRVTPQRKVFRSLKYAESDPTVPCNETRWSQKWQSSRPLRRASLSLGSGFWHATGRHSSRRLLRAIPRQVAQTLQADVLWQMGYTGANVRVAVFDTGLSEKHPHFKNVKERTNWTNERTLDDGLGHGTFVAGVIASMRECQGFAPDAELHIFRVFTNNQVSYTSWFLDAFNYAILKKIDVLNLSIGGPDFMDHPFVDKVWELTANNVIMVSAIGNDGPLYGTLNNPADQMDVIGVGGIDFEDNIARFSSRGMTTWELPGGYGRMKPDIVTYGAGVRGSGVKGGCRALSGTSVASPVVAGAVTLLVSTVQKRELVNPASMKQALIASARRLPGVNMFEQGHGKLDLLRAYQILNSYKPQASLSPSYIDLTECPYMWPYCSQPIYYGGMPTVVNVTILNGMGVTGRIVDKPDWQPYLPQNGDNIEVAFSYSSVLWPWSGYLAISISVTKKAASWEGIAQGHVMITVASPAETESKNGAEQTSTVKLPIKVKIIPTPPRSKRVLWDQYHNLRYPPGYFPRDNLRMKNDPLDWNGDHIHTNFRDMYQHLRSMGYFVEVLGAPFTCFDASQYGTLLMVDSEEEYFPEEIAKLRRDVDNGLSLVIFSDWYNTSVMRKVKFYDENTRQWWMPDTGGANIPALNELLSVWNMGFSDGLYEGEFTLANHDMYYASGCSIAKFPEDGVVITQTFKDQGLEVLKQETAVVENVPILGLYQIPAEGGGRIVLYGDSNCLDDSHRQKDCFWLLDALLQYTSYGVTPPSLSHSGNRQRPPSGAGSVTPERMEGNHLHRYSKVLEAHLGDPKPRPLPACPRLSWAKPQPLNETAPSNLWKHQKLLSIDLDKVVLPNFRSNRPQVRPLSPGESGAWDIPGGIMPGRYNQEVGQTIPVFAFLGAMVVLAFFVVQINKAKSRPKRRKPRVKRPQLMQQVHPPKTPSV
Sequence of UniProt Q14149 (Q14149 whole entry, looked up): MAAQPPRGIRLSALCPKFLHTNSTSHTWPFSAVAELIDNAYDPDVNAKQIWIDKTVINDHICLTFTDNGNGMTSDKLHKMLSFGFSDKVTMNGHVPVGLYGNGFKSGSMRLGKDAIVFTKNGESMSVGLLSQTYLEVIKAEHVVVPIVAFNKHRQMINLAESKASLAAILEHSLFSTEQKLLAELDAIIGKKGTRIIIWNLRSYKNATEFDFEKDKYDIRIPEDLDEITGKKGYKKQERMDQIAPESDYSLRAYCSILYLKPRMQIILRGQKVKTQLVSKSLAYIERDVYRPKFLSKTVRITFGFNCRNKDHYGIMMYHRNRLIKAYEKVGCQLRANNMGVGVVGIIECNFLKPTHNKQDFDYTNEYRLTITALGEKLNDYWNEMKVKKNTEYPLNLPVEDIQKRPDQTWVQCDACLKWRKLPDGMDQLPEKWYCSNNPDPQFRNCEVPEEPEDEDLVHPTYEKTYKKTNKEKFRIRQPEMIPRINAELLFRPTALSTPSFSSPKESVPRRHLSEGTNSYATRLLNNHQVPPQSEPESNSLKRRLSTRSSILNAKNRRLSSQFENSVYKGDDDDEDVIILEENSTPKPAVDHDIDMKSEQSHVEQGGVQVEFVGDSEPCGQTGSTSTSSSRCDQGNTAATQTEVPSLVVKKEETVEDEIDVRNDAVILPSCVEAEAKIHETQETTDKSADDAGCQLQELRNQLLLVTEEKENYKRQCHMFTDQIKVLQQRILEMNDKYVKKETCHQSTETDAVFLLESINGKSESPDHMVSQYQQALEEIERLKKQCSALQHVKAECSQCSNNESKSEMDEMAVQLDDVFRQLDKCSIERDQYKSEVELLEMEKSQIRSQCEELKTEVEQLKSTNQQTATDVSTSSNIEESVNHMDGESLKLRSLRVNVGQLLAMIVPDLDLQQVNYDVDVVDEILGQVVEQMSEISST
Sequence of UniProt Q15058 (Q15058 whole entry, looked up): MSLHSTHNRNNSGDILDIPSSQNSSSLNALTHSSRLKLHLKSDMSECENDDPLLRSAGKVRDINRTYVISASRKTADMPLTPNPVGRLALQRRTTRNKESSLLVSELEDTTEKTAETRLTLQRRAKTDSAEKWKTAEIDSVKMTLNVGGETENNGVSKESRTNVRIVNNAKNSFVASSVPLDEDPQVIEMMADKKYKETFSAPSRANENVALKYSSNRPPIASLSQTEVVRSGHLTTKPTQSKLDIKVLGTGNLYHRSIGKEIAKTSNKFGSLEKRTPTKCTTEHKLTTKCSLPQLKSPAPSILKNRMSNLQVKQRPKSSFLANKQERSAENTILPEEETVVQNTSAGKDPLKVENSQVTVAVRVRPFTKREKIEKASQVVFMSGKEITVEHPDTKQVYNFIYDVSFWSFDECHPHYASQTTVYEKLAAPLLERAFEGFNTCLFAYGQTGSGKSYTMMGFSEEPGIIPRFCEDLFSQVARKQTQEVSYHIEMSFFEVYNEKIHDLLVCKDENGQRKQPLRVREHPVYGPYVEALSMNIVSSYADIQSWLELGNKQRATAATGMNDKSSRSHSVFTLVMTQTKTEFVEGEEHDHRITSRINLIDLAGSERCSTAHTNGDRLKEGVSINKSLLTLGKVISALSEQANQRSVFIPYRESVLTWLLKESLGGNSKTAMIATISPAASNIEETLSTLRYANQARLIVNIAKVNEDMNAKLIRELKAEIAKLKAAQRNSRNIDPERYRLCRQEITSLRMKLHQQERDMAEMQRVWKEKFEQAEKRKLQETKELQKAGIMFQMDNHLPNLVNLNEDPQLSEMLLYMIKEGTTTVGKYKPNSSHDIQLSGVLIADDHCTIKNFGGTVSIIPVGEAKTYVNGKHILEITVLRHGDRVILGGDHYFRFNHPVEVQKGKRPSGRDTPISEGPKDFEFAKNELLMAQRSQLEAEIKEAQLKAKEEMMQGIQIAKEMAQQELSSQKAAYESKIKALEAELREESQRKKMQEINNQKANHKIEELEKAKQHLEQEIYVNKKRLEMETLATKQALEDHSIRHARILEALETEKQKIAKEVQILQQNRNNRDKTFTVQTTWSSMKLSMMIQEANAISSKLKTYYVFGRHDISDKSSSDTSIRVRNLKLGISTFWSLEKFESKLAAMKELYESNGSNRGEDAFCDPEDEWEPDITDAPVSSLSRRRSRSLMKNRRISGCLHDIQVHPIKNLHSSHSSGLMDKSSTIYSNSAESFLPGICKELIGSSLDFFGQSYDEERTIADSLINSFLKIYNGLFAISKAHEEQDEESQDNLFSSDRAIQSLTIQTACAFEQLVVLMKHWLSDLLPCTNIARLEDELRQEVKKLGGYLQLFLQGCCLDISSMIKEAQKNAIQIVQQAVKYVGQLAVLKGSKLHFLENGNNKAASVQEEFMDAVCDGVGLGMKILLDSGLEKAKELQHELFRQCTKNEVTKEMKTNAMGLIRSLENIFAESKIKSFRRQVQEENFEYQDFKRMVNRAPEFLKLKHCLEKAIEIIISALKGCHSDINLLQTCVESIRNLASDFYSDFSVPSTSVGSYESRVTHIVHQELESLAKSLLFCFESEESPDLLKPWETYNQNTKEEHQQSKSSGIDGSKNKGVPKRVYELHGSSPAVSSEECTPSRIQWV
Sequence of UniProt Q15013 (Q15013 whole entry, looked up): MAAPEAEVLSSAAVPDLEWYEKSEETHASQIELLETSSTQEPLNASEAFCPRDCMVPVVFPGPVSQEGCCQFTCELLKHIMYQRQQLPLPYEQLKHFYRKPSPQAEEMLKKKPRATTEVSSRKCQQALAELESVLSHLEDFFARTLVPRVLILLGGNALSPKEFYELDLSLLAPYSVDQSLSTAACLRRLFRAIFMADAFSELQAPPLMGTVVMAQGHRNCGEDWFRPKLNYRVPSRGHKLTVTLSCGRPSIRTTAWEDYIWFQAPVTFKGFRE
Sequence of UniProt Q9Y448 (Q9Y448 whole entry, looked up): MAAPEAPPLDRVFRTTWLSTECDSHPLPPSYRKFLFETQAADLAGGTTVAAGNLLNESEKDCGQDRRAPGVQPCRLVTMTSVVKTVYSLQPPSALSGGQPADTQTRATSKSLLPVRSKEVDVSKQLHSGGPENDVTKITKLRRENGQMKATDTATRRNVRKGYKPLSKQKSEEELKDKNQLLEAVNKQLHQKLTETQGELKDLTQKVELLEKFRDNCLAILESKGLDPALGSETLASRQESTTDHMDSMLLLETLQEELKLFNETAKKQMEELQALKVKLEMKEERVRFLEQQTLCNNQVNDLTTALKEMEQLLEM
Sequence of UniProt Q9HD34 (Q9HD34 whole entry, looked up): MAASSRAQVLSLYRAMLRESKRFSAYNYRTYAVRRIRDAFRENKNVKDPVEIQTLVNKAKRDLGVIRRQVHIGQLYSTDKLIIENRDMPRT

Target | log2 fold change [1] | log2 fold change [2] | log2 fold change [3] | log2 fold change [4] | log2 fold change [5]
LARP4B (UniProt Q92615) | 0.031 | -0.034 | 0.002 | 0.03 | -0.037
MAPK14 isoform 2 (UniProt Q16539) | 0.008 | -0.053 | 0.014 | -0.028 | 0.154
MAPK14 (UniProt Q16539) | 0.007 | 0.024 | 0.034 | -0.04 | -0.015
KPNA4 (UniProt O00629) | 0.06 | -0.068 | 0.044 | 0.011 | -0.169
MAD2L1BP isoform 3 (UniProt Q15013) | 0.003 | 0.005 | -0.013 | -0.01 | -0.006
KIF21A isoform 5 (UniProt Q7Z4S6) | -0.023 | 0.024 | -0.003 | 0.009 | 0.118
MFF isoform 2 (UniProt Q9GZY8) | 0.044 | -0.029 | -0.009 | -0.049 | -0.125
MICB, A0A140T979 | 0.028 | -0.012 | -0.003 | 0.026 | 0.019
MLXIP (UniProt Q9HAP2) | -0.063 | 0.005 | 0.018 | 0.031 | -0.025
MAP2K7 isoform 4 (UniProt O14733) | -0.072 | -0.261 | -0.038 | 0.066 | 0.079
LRCH3 (UniProt Q96II8) | -0.038 | -0.044 | 0.025 | -0.014 | -0.028
MOSPD2 (UniProt Q8NHP6) | -0.024 | 0.029 | 0.047 | -0.078 | -0.013
MAP2K5 (UniProt Q13163) | -0.046 | 0.155 | -0.045 | -0.407 | -0.02
LAMP1 (UniProt P11279) | -0.006 | 0.008 | 0.017 | -0.125 | -0.299
MED13L (UniProt Q71F56) | -0.034 | 0.029 | 0.028 | -0.095 | 0.014
KRR1 (UniProt Q13601) | 0.019 | -0.017 | 0.005 | 0.062 | 0.035
KNL1 (UniProt Q8NG31) | 0.009 | 0.003 | -0.004 | -0.03 | -0.001
MAP4 (UniProt P27816) | 0.027 | 0.012 | -0.012 | -0.027 | -0.043
KLC4 isoform 3 (UniProt Q9NSK0) | 0.011 | 0.004 | -0.003 | 0.01 | 0.014
LYRM4 (UniProt Q9HD34) | -0.03 | 0.074 | 0.077 | 0.006 | 0.004
KIF22 (UniProt Q14807) | 0.047 | 0.077 | 0.014 | -0.159 | -0.198
MARF1 (UniProt Q9Y4F3) | -0.052 | 0.013 | 0.175 | 0.024 | -0.023

Target | log2 fold change [1] | log2 fold change [2] | log2 fold change [3] | log2 fold change [4] | log2 fold change [5]
MRPL35 (UniProt Q9NZE8) | -0.028 | -0.002 | 0.331 | -0.04 | 0
MRPL12 (UniProt P52815) | -0.084 | 0.015 | -0.022 | 0.027 | 0.047
LBR (UniProt Q14739) | -0.018 | 0.045 | 0.04 | 0.007 | 0.117
MMS22L (UniProt Q6ZRQ5) | -0.062 | -0.027 | -0.038 | 0.07 | 0.11
MRPL10 isoform 2 (UniProt Q7Z7H8) | -0.053 | 0.097 | 0.023 | -0.026 | 0.016
KNSTRN (UniProt Q9Y448) | 0.097 | -0.057 | 0 | 0.002 | 0.034
LZTS1 (UniProt Q9Y250) | -0.082 | 0.049 | 0.065 | -0.628 | 0.324
LAS1L (UniProt Q9Y4W2) | -0.002 | 0 | -0.023 | 0.02 | -0.026
MCMBP (UniProt Q9BTE3) | -0.016 | 0.035 | 0.019 | -0.013 | 0.057
MORC3 (UniProt Q14149) | 0.013 | 0 | 0.003 | 0.013 | 0.012
LYN (UniProt P07948) | -0.063 | -0.103 | -0.091 | -0.032 | 0.011
KIF14 (UniProt Q15058) | 0.028 | -0.148 | 0.059 | -0.012 | 0.039
MED10 (UniProt Q9BTT4) | 0.038 | -0.033 | -0.04 | 0.015 | -0.009
MAP2K1 (UniProt Q02750) | -0.012 | 0.016 | -0.047 | -0.048 | 0.081
MAST4 (UniProt O15021) | 0.007 | -0.019 | -0.037 | 0.023 | 0
MIPEP (UniProt Q99797) | 0.015 | -0.019 | 0.052 | 0.028 | -0.008
MAP2K3 isoform 3 (UniProt P46734) | 0.035 | -0.021 | -0.024 | 0.043 | -0.006
MBTPS1 (UniProt Q14703) | -0.317 (active) | 0.141 | 0.079 | -0.063 | 0.017
MMS19 isoform 8 (UniProt Q96T76) | -0.024 | 0.001 | 0.032 | -0.005 | 0.018
MAST2 (UniProt Q6P0Q8) | -0.257 | 0.027 | 0.073 | -0.074 | -0.028
MED12 isoform 2 (UniProt Q93074) | 0.013 | -0.024 | -0.019 | 0.042 | 0.031
